In ChEMBL document CHEMBL1961873, “Compounds: GSK PKIS; Assays: Nanosyn kinase panel” (2012):

Key:
[1] = molecular target: T1, Muscle, skeletal receptor tyrosine-protein kinase (Homo sapiens) (UniProt O15146); conditions: at 1 µM;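 also: reported value is the mean percent inhibition of MuSK kinase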
T1 sequence (whole entry): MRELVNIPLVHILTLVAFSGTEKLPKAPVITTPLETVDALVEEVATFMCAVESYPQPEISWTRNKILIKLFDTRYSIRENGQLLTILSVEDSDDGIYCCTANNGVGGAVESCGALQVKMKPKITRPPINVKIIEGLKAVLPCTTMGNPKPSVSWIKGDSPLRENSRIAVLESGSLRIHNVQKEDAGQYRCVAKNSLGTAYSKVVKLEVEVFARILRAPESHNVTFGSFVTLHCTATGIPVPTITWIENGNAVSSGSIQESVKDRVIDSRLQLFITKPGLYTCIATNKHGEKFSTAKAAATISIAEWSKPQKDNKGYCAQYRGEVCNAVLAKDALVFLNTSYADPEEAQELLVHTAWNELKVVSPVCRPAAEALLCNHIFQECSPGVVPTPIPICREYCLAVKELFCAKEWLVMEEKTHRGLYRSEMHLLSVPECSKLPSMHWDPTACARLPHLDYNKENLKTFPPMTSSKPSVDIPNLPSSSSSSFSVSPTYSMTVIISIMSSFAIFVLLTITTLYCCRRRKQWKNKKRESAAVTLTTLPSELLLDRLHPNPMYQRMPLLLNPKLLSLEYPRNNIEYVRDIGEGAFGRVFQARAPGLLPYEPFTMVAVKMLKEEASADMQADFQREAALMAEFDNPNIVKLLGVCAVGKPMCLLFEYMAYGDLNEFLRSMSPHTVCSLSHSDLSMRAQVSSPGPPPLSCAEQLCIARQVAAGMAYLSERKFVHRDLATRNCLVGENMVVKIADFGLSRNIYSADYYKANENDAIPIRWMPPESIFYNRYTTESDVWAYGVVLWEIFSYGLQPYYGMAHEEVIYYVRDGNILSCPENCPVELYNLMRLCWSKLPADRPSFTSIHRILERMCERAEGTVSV

[2] = molecular target: Platelet-derived growth factor receptor alpha (Homo sapiens) (UniProt P16234); conditions: at 0.1 µM
[3] = molecular target: Platelet-derived growth factor receptor alpha (Homo sapiens) (UniProt P16234); conditions: at 1 µM
[4] = system: Platelet-derived growth factor receptor alpha (Homo sapiens), P16234 [D842V]; conditions: at 0.1 µM
Sequence of Platelet-derived growth factor receptor alpha (Homo sapiens), P16234 [D842V] (P16234 whole entry D842V): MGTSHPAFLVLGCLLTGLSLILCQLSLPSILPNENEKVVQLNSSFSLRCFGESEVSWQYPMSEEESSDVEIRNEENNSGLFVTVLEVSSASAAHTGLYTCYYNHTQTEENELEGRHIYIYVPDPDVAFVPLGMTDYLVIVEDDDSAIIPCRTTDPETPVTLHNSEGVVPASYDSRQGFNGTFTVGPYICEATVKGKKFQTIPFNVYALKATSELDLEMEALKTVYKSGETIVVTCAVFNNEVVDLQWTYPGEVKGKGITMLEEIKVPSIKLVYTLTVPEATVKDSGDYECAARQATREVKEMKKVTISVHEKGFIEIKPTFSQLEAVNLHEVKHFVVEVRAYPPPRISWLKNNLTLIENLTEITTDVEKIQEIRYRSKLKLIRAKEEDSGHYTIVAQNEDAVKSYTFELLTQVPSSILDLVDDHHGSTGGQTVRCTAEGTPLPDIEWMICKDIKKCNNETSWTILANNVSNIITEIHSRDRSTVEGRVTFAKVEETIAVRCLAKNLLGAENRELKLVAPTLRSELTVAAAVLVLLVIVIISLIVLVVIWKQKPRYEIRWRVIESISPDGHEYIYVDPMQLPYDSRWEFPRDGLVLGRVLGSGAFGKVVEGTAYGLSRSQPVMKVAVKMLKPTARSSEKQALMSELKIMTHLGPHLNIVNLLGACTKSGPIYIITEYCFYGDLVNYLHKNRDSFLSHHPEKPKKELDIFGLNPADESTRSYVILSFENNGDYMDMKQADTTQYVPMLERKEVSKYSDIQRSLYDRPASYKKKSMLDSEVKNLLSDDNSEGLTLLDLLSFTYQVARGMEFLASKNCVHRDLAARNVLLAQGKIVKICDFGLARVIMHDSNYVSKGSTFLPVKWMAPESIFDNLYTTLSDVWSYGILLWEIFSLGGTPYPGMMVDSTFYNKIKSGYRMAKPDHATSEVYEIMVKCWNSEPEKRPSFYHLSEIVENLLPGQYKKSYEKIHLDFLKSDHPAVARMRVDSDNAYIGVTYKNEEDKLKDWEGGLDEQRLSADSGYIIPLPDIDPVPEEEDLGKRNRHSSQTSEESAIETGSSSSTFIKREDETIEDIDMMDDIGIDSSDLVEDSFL

[5] = system: Platelet-derived growth factor receptor alpha (Homo sapiens), P16234 [D842V]; conditions: at 1 µM
[6] = system: Platelet-derived growth factor receptor alpha (Homo sapiens), P16234 [T674I]; conditions: at 0.1 µM
[7] = system: Platelet-derived growth factor receptor alpha (Homo sapiens), P16234 [T674I]; conditions: at 1 µM
[8] = system: Platelet-derived growth factor receptor alpha (Homo sapiens), P16234 [V561D]; conditions: at 0.1 µM
[9] = system: Platelet-derived growth factor receptor alpha (Homo sapiens), P16234 [V561D]; conditions: at 1 µM
[10] = molecular target: Platelet-derived growth factor receptor beta (Homo sapiens) (UniProt P09619); conditions: at 0.1 µM
Sequence of Platelet-derived growth factor receptor beta (Homo sapiens) (P09619 whole entry): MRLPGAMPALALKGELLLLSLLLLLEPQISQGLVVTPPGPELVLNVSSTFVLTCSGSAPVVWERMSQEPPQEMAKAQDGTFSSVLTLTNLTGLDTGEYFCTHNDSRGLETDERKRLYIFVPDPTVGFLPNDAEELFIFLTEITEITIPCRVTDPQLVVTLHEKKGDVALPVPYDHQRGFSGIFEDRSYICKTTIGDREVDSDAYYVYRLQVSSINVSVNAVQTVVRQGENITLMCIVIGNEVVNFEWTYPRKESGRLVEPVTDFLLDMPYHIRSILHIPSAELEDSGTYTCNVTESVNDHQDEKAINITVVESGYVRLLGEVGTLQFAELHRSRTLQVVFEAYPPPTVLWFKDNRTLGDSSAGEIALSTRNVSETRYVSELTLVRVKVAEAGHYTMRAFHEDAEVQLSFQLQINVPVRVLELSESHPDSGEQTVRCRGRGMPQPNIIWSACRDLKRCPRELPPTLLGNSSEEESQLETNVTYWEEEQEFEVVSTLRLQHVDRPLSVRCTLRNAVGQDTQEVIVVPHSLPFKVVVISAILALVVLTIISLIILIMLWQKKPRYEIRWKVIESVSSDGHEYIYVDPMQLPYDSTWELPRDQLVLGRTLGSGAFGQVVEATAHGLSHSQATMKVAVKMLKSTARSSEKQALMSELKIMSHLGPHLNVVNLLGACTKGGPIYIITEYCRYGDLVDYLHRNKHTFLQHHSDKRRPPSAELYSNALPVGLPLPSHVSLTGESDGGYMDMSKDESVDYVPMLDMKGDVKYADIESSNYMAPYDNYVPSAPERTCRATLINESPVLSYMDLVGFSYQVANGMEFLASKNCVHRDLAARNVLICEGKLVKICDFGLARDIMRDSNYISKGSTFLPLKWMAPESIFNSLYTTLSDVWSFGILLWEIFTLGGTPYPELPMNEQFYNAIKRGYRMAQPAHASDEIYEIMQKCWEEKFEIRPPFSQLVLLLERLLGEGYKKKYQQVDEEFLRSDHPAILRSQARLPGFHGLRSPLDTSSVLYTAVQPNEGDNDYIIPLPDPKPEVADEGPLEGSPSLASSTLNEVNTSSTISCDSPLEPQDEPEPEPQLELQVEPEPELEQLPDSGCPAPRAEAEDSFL

[11] = molecular target: Platelet-derived growth factor receptor beta (Homo sapiens) (UniProt P09619); conditions: at 1 µM
[12] = molecular target: Tyrosine-protein kinase FRK (Homo sapiens) (UniProt P42685); conditions: at 0.1 µM
Sequence of Tyrosine-protein kinase FRK (Homo sapiens) (P42685 whole entry): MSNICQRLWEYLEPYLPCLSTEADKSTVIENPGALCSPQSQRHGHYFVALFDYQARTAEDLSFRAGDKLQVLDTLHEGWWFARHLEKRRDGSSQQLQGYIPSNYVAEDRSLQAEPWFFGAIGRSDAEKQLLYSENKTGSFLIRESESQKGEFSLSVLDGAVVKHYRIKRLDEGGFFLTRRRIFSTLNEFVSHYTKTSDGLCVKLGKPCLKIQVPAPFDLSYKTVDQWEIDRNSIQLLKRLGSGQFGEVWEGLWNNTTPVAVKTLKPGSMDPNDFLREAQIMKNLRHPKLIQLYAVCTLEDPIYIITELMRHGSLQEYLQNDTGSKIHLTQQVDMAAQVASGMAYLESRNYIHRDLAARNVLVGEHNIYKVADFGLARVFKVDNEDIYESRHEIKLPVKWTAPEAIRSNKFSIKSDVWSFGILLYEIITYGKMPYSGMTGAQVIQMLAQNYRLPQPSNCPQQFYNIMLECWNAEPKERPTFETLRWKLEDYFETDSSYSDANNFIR

[13] = molecular target: Tyrosine-protein kinase FRK (Homo sapiens) (UniProt P42685); conditions: at 1 µM
[14] = molecular target: Protein-tyrosine kinase 2-beta (Homo sapiens) (UniProt Q14289); conditions: at 0.1 µM
[15] = molecular target: Protein-tyrosine kinase 2-beta (Homo sapiens) (UniProt Q14289); conditions: at 1 µM
[16] = molecular target: Proto-oncogene tyrosine-protein kinase receptor Ret (Homo sapiens) (UniProt P07949); conditions: at 0.1 µM
Sequence of Proto-oncogene tyrosine-protein kinase receptor Ret (Homo sapiens) (P07949 whole entry): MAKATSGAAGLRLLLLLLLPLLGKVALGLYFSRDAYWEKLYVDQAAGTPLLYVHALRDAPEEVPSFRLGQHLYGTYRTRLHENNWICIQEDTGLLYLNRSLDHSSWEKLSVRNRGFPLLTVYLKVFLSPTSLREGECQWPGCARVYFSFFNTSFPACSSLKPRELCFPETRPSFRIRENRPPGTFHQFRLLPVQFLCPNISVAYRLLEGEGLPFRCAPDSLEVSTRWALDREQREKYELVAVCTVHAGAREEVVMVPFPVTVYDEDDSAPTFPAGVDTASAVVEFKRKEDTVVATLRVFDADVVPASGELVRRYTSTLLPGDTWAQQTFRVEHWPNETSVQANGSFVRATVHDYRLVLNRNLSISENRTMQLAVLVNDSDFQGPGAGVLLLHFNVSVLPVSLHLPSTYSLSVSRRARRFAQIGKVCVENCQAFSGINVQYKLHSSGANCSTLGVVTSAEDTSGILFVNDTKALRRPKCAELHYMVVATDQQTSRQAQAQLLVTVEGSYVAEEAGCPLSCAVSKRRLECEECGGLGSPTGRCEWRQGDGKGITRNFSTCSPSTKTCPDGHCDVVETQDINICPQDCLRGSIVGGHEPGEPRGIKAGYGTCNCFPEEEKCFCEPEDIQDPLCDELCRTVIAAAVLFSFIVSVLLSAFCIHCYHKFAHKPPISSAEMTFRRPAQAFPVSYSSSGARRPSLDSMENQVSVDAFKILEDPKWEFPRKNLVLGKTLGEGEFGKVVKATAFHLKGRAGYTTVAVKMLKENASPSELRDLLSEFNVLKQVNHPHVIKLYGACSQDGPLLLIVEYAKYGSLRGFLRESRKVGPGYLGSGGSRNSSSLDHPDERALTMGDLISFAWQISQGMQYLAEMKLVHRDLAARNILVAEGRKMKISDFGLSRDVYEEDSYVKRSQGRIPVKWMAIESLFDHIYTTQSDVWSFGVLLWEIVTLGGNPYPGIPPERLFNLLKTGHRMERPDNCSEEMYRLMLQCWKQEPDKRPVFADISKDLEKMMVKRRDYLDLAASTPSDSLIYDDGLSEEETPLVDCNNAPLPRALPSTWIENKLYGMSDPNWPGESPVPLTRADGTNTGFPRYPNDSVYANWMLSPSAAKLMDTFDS

[17] = molecular target: Proto-oncogene tyrosine-protein kinase receptor Ret (Homo sapiens) (UniProt P07949); conditions: at 1 µM
[18] = system: Proto-oncogene tyrosine-protein kinase receptor Ret (Homo sapiens), P07949 [V804L]; conditions: at 0.1 µM
[19] = system: Proto-oncogene tyrosine-protein kinase receptor Ret (Homo sapiens), P07949 [V804L]; conditions: at 1 µM
[20] = system: Proto-oncogene tyrosine-protein kinase receptor Ret (Homo sapiens), P07949 [Y791F]; conditions: at 0.1 µM
Sequence of Proto-oncogene tyrosine-protein kinase receptor Ret (Homo sapiens), P07949 [Y791F] (P07949 whole entry Y791F): as the sequence (P07949 whole entry) above, with Y791F counted along it

SMILES	inhibition [1]	inhibition [2]	inhibition [3]	inhibition [4]	inhibition [5]	inhibition [6]	inhibition [7]	inhibition [8]	inhibition [9]	inhibition [10]	inhibition [11]	inhibition [12]	inhibition [13]	inhibition [14]	inhibition [15]	inhibition [16]	inhibition [17]	inhibition [18]	inhibition [19]	inhibition [20]
c1ccc(Nc2ncc(-c3ccccc3)o2)cc1	4.33%	9.48%	30.3%	3.2%	7.2%	6.18%	36.6%	20%	45.7%	10.8%	36%	3.95%	4.95%	10.4%	14.3%	6.9%	9.61%	2.13%	6.39%	5.1%
C[C@@H](Oc1cc(-n2cnc3ccc(OC[C@@H](O)CO)cc32)sc1C(N)=O)c1ccccc1Cl	51.4%	13.8%	62.4%	4.15%	40.5%	0.37%	51.2%	7.79%	50.1%	7.9%	54.6%	0.8%	2.17%	-2.91%	-1.09%	0.87%	7.49%	2.02%	5.35%	-0.83%
COC(=O)c1ccc2c(c1)C(=Cc1cc(Br)c(O)c(Br)c1)C(=O)N2	8.06%	5.39%	16.1%	2.33%	12.2%	1.96%	3.91%	4.32%	12.3%	1.55%	6.26%	1.55%	7.02%	3.82%	13.8%	7.67%	25.8%	7.28%	39.8%	12.2%
CC(C)c1ccc(Nc2nccc(-c3cnn4ncccc34)n2)cc1	8.57%	13%	43.5%	6.98%	43%	12.4%	63.6%	18.9%	55.2%	9.63%	40.8%	0.49%	1.12%	12%	45.8%	6.8%	14.4%	4.06%	10.1%	5.09%
CCn1c(-c2nonc2N)nc2c(C#CC(C)(C)O)nc(OCCNC)cc21	3.32%	3.73%	16.3%	5.07%	17.5%	2.61%	14.2%	3.69%	11.1%	3.31%	24.2%	3.46%	3.09%	8.7%	10.6%	8.91%	23.6%	2.4%	4.07%	7.43%
COC(=O)Nc1nc2cc(Oc3ccc(NC(=O)Nc4cccc(Br)c4)cc3)ccc2[nH]1	49.3%	75.2%	87.4%	5.64%	13.8%	83.8%	98.1%	84%	94.6%	17.4%	35.9%	2.82%	1.12%	5.36%	9.53%	69.7%	80.6%	37.5%	66.5%	66.4%
Cc1ccc2c(-c3ccnc(Nc4cccc(C(F)(F)F)c4)n3)c(-c3ccccc3)nn2n1	5.46%	13.9%	61%	10.5%	38.4%	3.21%	9.14%	14.2%	52%	35.4%	85.2%	5%	30.1%	16.5%	59.5%	15.4%	51%	2.52%	3.3%	6.2%
Cc1ccc(Nc2ccnc(Nc3cccc(C(N)=O)c3)n2)cc1O	26.7%	48.1%	82.3%	48.4%	88.5%	6.94%	26.3%	46.3%	87.2%	54.7%	79.7%	48.6%	87.6%	9.71%	47.8%	73.5%	85.7%	11.7%	49.7%	74.6%
ON=C1CCc2cc(-c3nc(C4CCNCC4)[nH]c3-c3ccncc3)ccc21	1.9%	2.97%	10.5%	2.44%	6.66%	1%	0.52%	1.54%	6.14%	4.22%	23.3%	2.38%	-1.06%	1.86%	1.17%	1.22%	7.25%	6.18%	-3.85%	1.94%
COc1cccc(-n2ncc3c(N/N=C/c4ccc(C)cc4)ncnc32)c1	13%	8.78%	23.2%	6.24%	24.4%	4.6%	17.1%	7.1%	25.9%	7.34%	21.1%	2.86%	5.6%	4.06%	15.8%	3%	11.5%	3.72%	10.2%	4.38%
COc1cc2ncnc(Nc3ccc(C)c(O)c3)c2cc1OC	7.42%	85.7%	93.9%	94.2%	98%	6.7%	16.9%	89.4%	97.8%	33.2%	76.6%	7.74%	19.9%	12.5%	18.9%	83.6%	89.4%	3.3%	11.3%	76.8%
Oc1cccc(-c2nc(-c3ccccc3)[nH]c2-c2ccncc2)c1	8.69%	8.99%	18.5%	4%	13.2%	5.63%	5.18%	2.42%	9.69%	5.66%	17.1%	2.98%	16.5%	7.31%	14.2%	27.4%	72.8%	4.04%	7.21%	30%
c1ccc(Cc2nc3ccc(Nc4ncnc5ccccc45)cc3[nH]2)cc1	3.78%	8.25%	17%	-0.75%	1%	3.02%	5.74%	3.34%	12.9%	4.81%	14.8%	2.62%	0.81%	2.62%	13.4%	4.63%	9.44%	2.59%	9.82%	3.35%
NS(=O)(=O)c1cccc(Nc2cc(-c3ccc(F)cc3)n[nH]2)c1	13.7%	12.7%	36.1%	3.21%	16.6%	9.3%	43%	29.1%	50.8%	12.7%	38%	1.05%	2.07%	7.64%	12.6%	4.74%	17.9%	5.42%	25.3%	3.26%
Nc1nccc(C#Cc2cncnc2Nc2ccc(OCc3cccc(F)c3)c(Cl)c2)n1	5.94%	15.4%	15.5%	4.4%	4.87%	5.45%	7.68%	4.25%	4.88%	7.6%	11.6%	2.59%	0.85%	8.24%	14.2%	1.17%	5.76%	10.1%	15%	4.88%
CN(C)C(=O)O[C@H]1CN[C@H](C#Cc2cc3ncnc(Nc4ccc(OCc5cccc(F)c5)c(Cl)c4)c3s2)C1	3.36%	6.77%	11.1%	3.09%	1.15%	5.6%	4.48%	4.17%	7.24%	2.18%	6.43%	1.37%	1.4%	6.18%	3.98%	4.97%	19.5%	3.2%	4.12%	3.68%
OCc1ccc(-c2nc(-c3ccccn3)c(-c3ccc4c(c3)OCO4)[nH]2)cc1	3.91%	9.57%	12.2%	4.62%	6.61%	6.55%	6.47%	3.57%	7.37%	4.87%	11%	2.25%	2.05%	12%	13.1%	4.72%	4.99%	4.41%	1.05%	12.3%
NS(=O)(=O)c1ccc(N/N=C2\C(=O)Nc3ccc(Cl)cc32)cc1	12.6%	13.1%	40.6%	4.17%	13.1%	11.4%	62.9%	17.2%	47%	11.1%	36.7%	1.76%	1.45%	6.41%	14%	-0.09%	14.5%	8.27%	41.6%	2.06%
CN(C)C(=O)O[C@@H]1CN[C@@H](C#Cc2cc3ncnc(Nc4ccc(OCc5cccc(F)c5)c(Cl)c4)c3s2)C1	1.14%	3.88%	7.94%	0.63%	1.66%	1%	0.01%	0.98%	5.29%	5.61%	9.98%	0.71%	2.18%	-3.27%	3.14%	3.72%	4.94%	0.31%	-0.74%	3.85%
CS(=O)(=O)Nc1cccc(-c2ccc3c(NC(=O)C4CC4)n[nH]c3c2)c1	3.16%	3.7%	13.2%	4.33%	8.89%	0.91%	-1.66%	1.13%	6.51%	-2.19%	7.8%	0.86%	0.42%	2.77%	3.01%	-0.07%	15.4%	-3.08%	-1.31%	1.94%
NS(=O)(=O)c1ccc(NC=C2C(=O)Nc3ccc4ncsc4c32)cc1	73%	69.8%	91.4%	75.9%	95%	29.3%	90%	68%	94.9%	73.2%	89.8%	4.28%	4.47%	21.8%	66.8%	47.7%	79.9%	59%	78.3%	46.1%
CCOc1nccc2c1nc(-c1nonc1N)n2CC	8.7%	11.7%	19.1%	1.89%	6.37%	10.8%	9.83%	6.37%	5.39%	7.89%	20.2%	1.66%	-0.64%	5.11%	7.29%	5.47%	12.3%	8.5%	20.2%	9.76%
COc1cc(/C=N/Nc2ncnc3c2cnn3C(C)C)ccc1O	53.2%	17.4%	64.7%	13.3%	61.1%	3.82%	4.12%	12.3%	54.8%	8.52%	45.1%	2.61%	1.87%	8.31%	21.9%	61.1%	85.4%	14.1%	53.9%	54%
Nc1ccc(C#Cc2cncnc2Nc2ccc(OCc3cccc(F)c3)c(Cl)c2)cc1	-0.75%	3.02%	5.52%	2.77%	2.86%	3.22%	5.56%	1.6%	3.26%	3.04%	3.64%	0.8%	1.06%	-4.77%	0.23%	6.12%	7.18%	9.98%	3.18%	2.75%
Cc1cc(-c2ccccn2)cc(C)c1/C=C/c1cncc(-c2nn[nH]n2)c1	5.02%	4.62%	15.4%	-0.56%	2.51%	4.3%	8.72%	3.13%	7.97%	4.53%	13.4%	1.59%	4.57%	3.75%	13.3%	5.88%	5.38%	3.85%	5.09%	5.19%
O=S(=O)(CCOCc1ccc(-c2ccc3ncnc(Nc4ccc(OCc5cccc(F)c5)c(Cl)c4)c3c2)o1)c1ccccc1	5.38%	4.21%	10%	0.75%	1.61%	6.02%	8.5%	3.15%	3.68%	2.33%	7.33%	1.09%	0.79%	4.11%	8.55%	5.25%	5.38%	6.3%	10.1%	7.95%
NC(=O)c1sc(-n2cnc3ccccc32)cc1OCc1ccccc1Br	7.28%	6.48%	15.4%	4.15%	6.85%	2.52%	5.25%	5.2%	9.55%	4.3%	14.4%	2.57%	3.29%	7.34%	6.52%	9.37%	12.7%	3.43%	5.79%	5.9%
